Screening results deposited in PubChem BioAssay by National Center for Advancing Translational Sciences (NCATS).
Hits are enriched below; roughly 9.3% of the tested compounds scored in any of these assays.
FMDV antiviral – High Throughput Screening for Foot and Mouth Disease Virus Antivirals; Potency, µM (series often up to 57.9 µM), actives largely listed as inhibitors; 410,000 tested, 1.2% active; FMDV antiviral cell-based qHTS; calls by dose curve; tested in HEK293T cells; also: read-out not given here; nearly all actives have a fitted effect of over 45% in size
HCMV inh – qHTS Assay for inhibitors of the human cytomegalovirus (HCMV) | HFF cells, HCMV-luciferase reporter, 72 h; stronger effect = lower value | 410,000 tested, 4.5% active | activity change, negative = inhibition, % at 57.5 µM; in the data active = activity change below about -60%; inconclusive = no clear call, values can overlap the other calls; inactive = above about -39%
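HFF cells seeded 16 h at 37C, treated with compounds, infected with luciferase-reporter HCMV at MOI 1 PFU/cell; luciferase read at 72 h post infection, normalized to buffer-only and Salinomycin controls.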
VACV mCherry inh – qHTS for Stage-Specific Inhibitors of Vaccinia Orthopoxvirus: mCherry Reporter Primary qHTS; Vaccinia virus mCherry reporter infection, fluorescence; Potency, µM (doses to about 36.5 µM), hits mostly inhibitors; 310,000 tested, 0.63% active; AID 720579, 2013; calls by dose curve; tested in A549 cells; also: nearly all actives have a fitted effect of over 35% in size
Sm TGR inh – qHTS Assay for the Inhibitors of Schistosoma Mansoni Peroxiredoxins | Schistosoma mansoni thioredoxin glutathione reductase (TGR), Q962Y6 | purified TGR, DTNB reduction, TNB absorbance 405 nm | Potency, µM (top dose mostly 114 µM), most hits filed as inhibitors | 360,000 tested, 3% active; also: nearly all actives have a fitted effect of over 60% in size
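TGR 20 nM + NADPH 100 uM (dispensed conc.), cpd preinc 15 min RT; start with NADPH (500 uM addition) then DTNB (15 mM addition). Kinetic TNB absorbance, 405 nm filter. Four-parameter Hill fit across titration.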
HCV inhibitor – qHTS Assay for Inhibitors of Hepatitis C Virus (HCV) | Potency, µM (doses to about 41.8 µM), hits mostly inhibitors | Huh7.5.1 HCVcc-Cre infection, luciferase reporter, 44 h | AID 651820, 2012 | 340,000 tested, 3.4% active
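Infectious HCV cell culture screen: compound-treated cells (1,000/well, pre-plated 4 h) are infected with HCVcc-Cre at roughly 0.5 moi and grown 44 h. Infection is quantified by luciferase signal after 15 min substrate incubation at room temperature.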
VACV Venus inh – qHTS for Stage-Specific Inhibitors of Vaccinia Orthopoxvirus: Venus Reporter Primary qHTS; 330,000 tested, 0.46% active; Vaccinia virus Venus reporter expression, fluorescence; Potency, µM (top dose mostly 36.5 µM), hits mostly inhibitors; AID 720580, 2013; calls by dose curve; tested in A549 cells; also: nearly all actives have a fitted effect of over 30% in size
Hits are given with their value; n = inactive; u = inconclusive; x = no result given. Unless noted, calls follow the shape of the dose curve; as a rule, active = well fitted curve in the direction sought with a large enough effect; inconclusive = small, poorly fitted or top-dose-only effect, or another doubt; inactive = no such curve, though single readings can be large; an effect the other way counts as inactive or inconclusive.

SMILES	FMDV antiviral	HCMV inh	VACV mCherry inh	Sm TGR inh	HCV inhibitor	VACV Venus inh
Cn1c(SCC(=O)NC(=O)CN2CCCC2=O)nnc1-c1ccc(F)cc1	n	n	n	n	n	n
COc1ccc(NS(=O)(=O)c2ccc(C)c(NC(=O)CN3C(=O)NC4(CCCC4)C3=O)c2)cc1	n	-66	x	n	n	x
COc1ccc(-c2noc(CCC(=O)N3CCN(c4ccc(C(F)(F)F)cc4)CC3)n2)cc1	n	n	n	x	n	n
O=C(CCl)c1ccc2c(c1)CCN2C(=O)C1CCCCC1	20µM	n	n	1.26µM	u	n
O=C(c1ccccc1F)N1CCCc2ccccc21	n	n	x	n	n	x
CCOc1ccc(C(=O)NCC(=O)OCc2c(F)cccc2Cl)cc1	n	-67.3	n	n	n	n
COc1cccc(N=Nc2ccc3ccccc3c2O)c1	n	n	x	n	n	x
Oc1c(Cl)cc(Cl)cc1CNc1nc2ccccc2[nH]1	n	n	n	n	n	n
COc1ccc(NC(=S)NC(=O)CC(C)C)c(OC)c1	n	n	n	39.8µM	u	n
Oc1ccc(CNc2ccc(C(F)(F)F)cc2Cl)c2cccnc12	x	x	x	1µM	x	x
Cc1ccc(N(C(=O)Nc2ccccc2)C2=NCCC2)cc1	n	n	n	n	n	n
CCOc1cc(CNc2ccc3c(c2)OCCO3)cc(Br)c1OC	25µM	-86	u	n	0.79µM	u
Cc1nn(-c2ccccc2)c2c1C(O)CC(C)(C)C2 (centres undefined)	n	n	x	n	n	x
CCOc1cc(/C=C2\COc3ccccc3C2=O)ccc1OCC(=O)N(C)C	28.2µM	n	n	u	u	n
OCCN1CCN(Cc2cc(Cl)c3cccnc3c2O)CC1	n	n	x	45µM	u	x
COc1ccc(C(=O)Nc2nc(C)c3cc4c(cc3n2)OCO4)cc1	25.1µM	n	n	n	u	n
Nn1c(SCc2ccccc2F)nnc1-c1cccnc1	n	n	x	n	n	x
C=CCNC(=S)N1CCN(Cc2ccc3c(c2)OCO3)CC1	n	-98	x	n	n	x
CCc1nonc1NC(=O)c1oc2cc(Br)ccc2c1C	n	n	n	n	n	n
Cc1cc(Nc2ccccc2Cl)c2ccccc2n1	u	-73.4	n	x	u	n
Oc1c(CN2CCOCC2)ccc2ccccc12	n	n	u	0.562µM	n	n
COc1cc(CN2CCc3ccccc3C2)ccc1O	31.6µM	-99.6	x	20µM	u	x
Cc1cc(NC(=O)CSc2nc(-c3ccccc3)cs2)no1	n	n	x	n	u	u
CC[C@]12c3[nH]c4ccc(Cl)cc4c3CCN1C(=O)[C@@H](CC(=O)NCc1cccc(C(F)(F)F)c1)C[C@@H]2C(=O)N1CCN(C(=O)c2ccco2)CC1	u	-100	n	x	32µM	n
COc1ccc2c(CN3CCCCC3)cc(=O)oc2c1	n	n	n	x	x	n
CCc1ccc(-c2[nH]c3c(c2-c2c(-n4cccc4)n(C)c(=O)n(C)c2=O)c(=O)n(C)c(=O)n3C)cc1	n	n	n	n	x	n
O=C(N/N=C/c1ccccc1F)c1ccccc1OCc1ccccc1	n	n	n	n	10µM	n
O=c1[nH]cnc(O)c1C1C=CC=CC=C1	u	n	n	x	n	n
